Active and inactive are the calls of the source.

A short description of experiment [1]: compounds binding Alexa647 anti-His antibody – biochemical, small-molecule microarray, 635 nm fluorescence, artefact control for SMM control protein annotation, primary screen (AID 1128).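 Note: score merges feature fluorescence with signal-to-noise for each printed compound spot.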 To be noted: higher = more signal.
In experiment [2] the test system is Human papillomavirus type 1a E7 protein (residues 1-88). Nature of the experiment: HPV1a E7 small-molecule binders, primary screen, biochemical, small-molecule microarray, residues 1-88, 635 nm (AID 1129). To be noted: small-molecule microarray binding, fluorescence 635 nm; higher = more signal.
Experiment [3] has as its target Focal adhesion kinase 1 (Homo sapiens) (UniProt Q05397). Description: PTK2 protein binding on printed compound slides – biochemical, small-molecule microarray, 635/667 nm fluorescence, BSA, DTT, primary screen (AID 1130).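 Note: composite of spot emission at 667 nm and signal to noise over triplicate slides.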 The settings on record: 635 nm fluorescence, higher = more signal.
Experiment [4] concerns Fibrinogen (Alexa647-labelled). Nature of the experiment: Alexa647-fibrinogen binding to printed small molecules – biochemical, small-molecule microarray, 635/667 nm fluorescence, artefact control for SMM control-protein annotation, profiling panel (AID 1131).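 Note: z-score merges 667 nm fluorescence with per-spot signal-to-noise over triplicate slides.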 To be noted: fibrinogen-A647 binding fluorescence, higher = more signal.
The target in experiment [5] is Follistatin (Homo sapiens) (UniProt P19883). Nature of the experiment: FST protein binding to printed compounds – biochemical, small-molecule microarray, 635/667 nm fluorescence, primary screen (AID 1132). The settings on record: 635 nm fluorescence, higher = more signal.
In experiment [6] the target is Fibroblast growth factor 2 (Homo sapiens) (UniProt P09038). Description: basic fibroblast growth factor binding to printed compounds – biochemical, small-molecule microarray, 635/667 nm fluorescence, primary screen (AID 1133). The settings on record: FGF2, fluorescence 635/667, higher = more signal.
Experiment [7] in a line: JC-1 mitochondrial potential readout, lung cancer cells – cell-based, A549, JC-1 fluorescence, basal, 24 h, 100 nL, profiling panel (AID 1138).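 Note: A549 lung adenocarcinoma cells under basal conditions with no added stimulus; test concentration not given here.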 The settings on record: higher = more signal.
The next experiment deals with Lefty1. Nature of the experiment: Lefty1 protein binding to printed compounds – biochemical, small-molecule microarray, 635/667 nm fluorescence, primary screen (AID 1139). The settings on record: fluorescence 635/667, higher = more signal.
In experiment [8] the test system is wheat germ agglutinin (Triticum aestivum), Alexa647-labelled. Nature of the experiment: Alexa647-WGA lectin binding to printed small molecules – biochemical, small-molecule microarray, 635/667 nm fluorescence, artefact control for SMM control-protein annotation, profiling panel (AID 1140).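 Note: score merges 667 nm feature emission with signal to noise over triplicate slides.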 The settings on record: WGA-A647 binding, 635 nm fluorescence, higher = more signal.

The target in experiment [9] is Luciferin 4-monooxygenase (Photinus pyralis) (UniProt P08659). Nature of the experiment: inhibition of purified Photinus pyralis luciferase – biochemical, luminescence, purified enzyme, 2006 set, primary screen (AID 1141).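 Note: cell-free assay with purified firefly luciferase at 100 ng per well in PBS; test concentration not given here.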 To be noted: purified firefly luciferase, SteadyGlo luminescence, 30 min; higher = more signal, called active from +8 up or from −8 down.
Luciferin 4-monooxygenase (Photinus pyralis), sequence (P08659 whole entry, looked up): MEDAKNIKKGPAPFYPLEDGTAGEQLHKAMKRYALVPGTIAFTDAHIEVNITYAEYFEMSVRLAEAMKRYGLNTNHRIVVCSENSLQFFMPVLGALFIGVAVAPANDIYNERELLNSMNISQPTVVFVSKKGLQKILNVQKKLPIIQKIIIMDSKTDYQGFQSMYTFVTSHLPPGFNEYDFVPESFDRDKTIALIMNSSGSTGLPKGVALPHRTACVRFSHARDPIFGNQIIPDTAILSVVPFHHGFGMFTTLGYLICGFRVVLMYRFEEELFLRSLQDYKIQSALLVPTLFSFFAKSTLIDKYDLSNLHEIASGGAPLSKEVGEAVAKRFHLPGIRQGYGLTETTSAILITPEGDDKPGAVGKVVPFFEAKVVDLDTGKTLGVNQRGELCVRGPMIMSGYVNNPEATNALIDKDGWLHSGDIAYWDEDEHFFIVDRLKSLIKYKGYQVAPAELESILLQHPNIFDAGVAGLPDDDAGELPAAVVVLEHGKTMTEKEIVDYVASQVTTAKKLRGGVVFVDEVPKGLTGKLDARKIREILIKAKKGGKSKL

Fibroblast growth factor 2 (Homo sapiens), sequence (P09038 whole entry, looked up): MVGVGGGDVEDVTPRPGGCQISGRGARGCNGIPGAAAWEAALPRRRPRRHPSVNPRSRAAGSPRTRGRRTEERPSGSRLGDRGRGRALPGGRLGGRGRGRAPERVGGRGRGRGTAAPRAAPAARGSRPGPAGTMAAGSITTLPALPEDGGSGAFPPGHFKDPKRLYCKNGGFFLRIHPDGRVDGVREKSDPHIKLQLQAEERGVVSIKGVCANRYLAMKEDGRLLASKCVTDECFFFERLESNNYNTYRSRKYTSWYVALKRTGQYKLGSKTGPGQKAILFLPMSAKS
Follistatin (Homo sapiens), sequence (P19883 whole entry, looked up): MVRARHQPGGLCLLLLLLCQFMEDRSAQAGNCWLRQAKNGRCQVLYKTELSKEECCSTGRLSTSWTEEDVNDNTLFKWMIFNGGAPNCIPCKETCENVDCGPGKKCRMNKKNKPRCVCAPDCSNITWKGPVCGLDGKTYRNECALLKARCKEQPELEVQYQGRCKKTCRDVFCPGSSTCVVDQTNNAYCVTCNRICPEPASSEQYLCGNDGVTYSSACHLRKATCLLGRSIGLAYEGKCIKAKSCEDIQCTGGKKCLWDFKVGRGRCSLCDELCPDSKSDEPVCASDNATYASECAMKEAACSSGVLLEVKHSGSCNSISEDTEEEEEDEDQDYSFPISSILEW
Focal adhesion kinase 1 (Homo sapiens), sequence (Q05397 whole entry, looked up): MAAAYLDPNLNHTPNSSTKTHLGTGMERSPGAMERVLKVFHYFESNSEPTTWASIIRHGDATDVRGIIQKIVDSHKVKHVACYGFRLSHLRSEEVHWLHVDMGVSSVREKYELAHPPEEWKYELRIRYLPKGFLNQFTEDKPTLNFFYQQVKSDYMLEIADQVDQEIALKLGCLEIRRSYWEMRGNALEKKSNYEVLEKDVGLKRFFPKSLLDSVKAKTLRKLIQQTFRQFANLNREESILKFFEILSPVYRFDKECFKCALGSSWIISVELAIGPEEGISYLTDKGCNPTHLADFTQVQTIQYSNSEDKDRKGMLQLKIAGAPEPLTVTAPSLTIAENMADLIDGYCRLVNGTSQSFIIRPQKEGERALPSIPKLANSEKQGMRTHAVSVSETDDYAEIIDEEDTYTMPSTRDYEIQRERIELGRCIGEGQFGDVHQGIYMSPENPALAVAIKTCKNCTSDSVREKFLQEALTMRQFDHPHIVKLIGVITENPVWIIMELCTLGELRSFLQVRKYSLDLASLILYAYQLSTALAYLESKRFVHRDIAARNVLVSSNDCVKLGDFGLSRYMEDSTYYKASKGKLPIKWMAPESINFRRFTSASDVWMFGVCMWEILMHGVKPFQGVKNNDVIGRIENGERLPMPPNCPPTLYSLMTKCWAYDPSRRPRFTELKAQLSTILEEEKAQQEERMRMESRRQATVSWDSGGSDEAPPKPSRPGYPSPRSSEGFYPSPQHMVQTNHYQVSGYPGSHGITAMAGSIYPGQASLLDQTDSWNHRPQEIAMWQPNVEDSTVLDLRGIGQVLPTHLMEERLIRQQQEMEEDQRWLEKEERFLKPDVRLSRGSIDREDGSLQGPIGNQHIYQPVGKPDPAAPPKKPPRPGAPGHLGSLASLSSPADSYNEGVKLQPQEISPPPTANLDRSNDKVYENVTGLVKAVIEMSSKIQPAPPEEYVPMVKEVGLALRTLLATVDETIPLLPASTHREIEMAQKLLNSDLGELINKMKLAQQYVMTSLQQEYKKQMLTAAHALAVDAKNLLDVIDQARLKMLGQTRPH

With `COC(=O)[C@@]1(Cc2ccc(F)cc2)[C@H]2c3cc(C(=O)N(C)C)n(CCn4cc([N+](=O)[O-])nc4C)c3C[C@H]2CN1C(=O)c1ccccc1`, the composite z-score in experiment [1] is 1.07; in [2] it was 1.11; in experiment [3] it was 1.45; in experiment [4] it was 0.835; in experiment [5], -0.394; in [6], -0.776. Besides, the results for the composite z-score (with Lefty1; in experiment [8]) were -1.07 and 0.288, respectively. Moreover, the z-score was 0.608 in [7] and 0.984 (inactive) in experiment [9].

Take `COc1cccc(C[C@H]2C[C@@H](CO[Si](C(C)C)(C(C)C)C(C)C)N3C(=O)[C@@]4(C(C)=O)O[C@@]23[C@@H]2C(=O)N(C)C(=O)[C@@H]24)c1`: the composite z-score in experiment [1] is -0.265; in experiment [2], 0.681; in experiment [3], 0.0669; in experiment [4] it was 0.529; in experiment [5], 0.897; in [6], 1.25. Besides, the composite z-score in the experiment on Lefty1 worked out at 1.4; in [8], 0.326. The z-score in experiment [7] is 0.189; in experiment [9], 0.768 (inactive).

Consider `C/C=C/CN(C(=O)C#Cc1ccccc1)[C@H](CO[Si](C)(C)C(C)(C)C)c1ccccc1`, for which the composite z-score in experiment [1] was -1.73; in experiment [2], -0.0136; in experiment [3] it was -0.1; in [4] it was -2.12; in [5] it was -1.52; in experiment [6], -1.25. Moreover, the composite z-score with Lefty1 was -0.977; in [8], -1.7. Besides, the values for the z-score in [7] and in [9] were 0.2 and -0.178 (inactive), respectively.

In the case of `Cc1ccccc1C(O)C1C=CC2C(=O)N(c3ccccc3)C(=O)C2N1Nc1ccccc1F` (stereo not given), the composite z-score was 2.08 in [1]; 1.22 in [2]; 0.622 in [3]; 1.06 in [4]; 1.01 in experiment [5]; 0.624 in [6]. Also, the composite z-score in the experiment on Lefty1 is -0.245; in experiment [8], 1.15. The z-score is -0.932 in [7] and -0.782 (inactive) in [9].

For `COc1cccc(OC)c1C(=O)O[C@H]1[C@@H]2OC(=O)[C@H](Cc3cccc(Br)c3)C/C=C/C[C@@H](Cc3cccc(Br)c3)C(=O)O[C@H]2[C@@H](OC)O[C@@H]1CO`, the composite z-score in experiment [1] stood at 0.267; in [2] it was 1.1; in experiment [3] it was 0.573; in [4] it was 0.383; in [5] it was 1.38; in [6], 1.28. In addition, the values for the composite z-score (in the experiment on Lefty1; in experiment [8]) were 0.742 and 0.0452, respectively. Besides, the z-score was 1.27 in experiment [7] and -0.21 (inactive) in experiment [9].

As for `C=CCC(OC(C)=O)[C@@H]1[C@@H](N(Cc2ccc(-c3cccc(C(F)(F)F)c3)o2)C(=O)c2cccc3ccccc23)c2cc(OCCCO)ccc2N1C(=O)c1ccc2ccccc2n1` (stereo not given in full), the composite z-score in experiment [1] was -0.188; in experiment [2], -0.696; in experiment [3], -0.323; in [4], -0.0203; in experiment [5], 0.587; in [6], 0.0226. In addition, the composite z-score was 0.375 in the experiment on Lefty1 and -0.0681 in experiment [8]. Further, the figures for the z-score in experiment [7] and in experiment [9] were -0.431 and 0.587 (inactive), respectively.

Consider `C=CCOC(=O)[C@H]1[C@@H]2C(=O)O[C@@H](c3ccccc3)[C@@H](c3ccccc3)N2[C@@H](c2ccc(OCCOC(=O)[C@@H]3C[C@@H]4C(=O)N[C@@H](CC(C)C)C(=O)N4[C@@H]3c3ccc(O)cc3)cc2)[C@]12C(=O)Nc1ccc(I)cc12`, for which the composite z-score is 0.785 in [1]; 0.935 in experiment [2]; 0.443 in experiment [3]; 0.761 in experiment [4]; 1.08 in experiment [5]; 1.89 in experiment [6]. In addition, the results for the composite z-score (in the experiment on Lefty1; in experiment [8]) were 0.677 and 0.902, respectively. The z-score in [7] is -0.946; in experiment [9], -2.13 (inactive).

Take `C#CCN(C/C=C/c1ccccc1)[C@H](CO[Si](C)(C)C(C)(C)C)c1ccccc1`: the composite z-score in experiment [1] was 0.953; in experiment [2], -0.786; in [3] it was 0.329; in [4] it was -0.759; in [5] it was -0.0993; in experiment [6] it was -0.187. The composite z-score in the experiment on Lefty1 was 0.178; in [8], -0.0631. Moreover, the z-score was -2.21 in experiment [7] and 0.43 (inactive) in experiment [9].

Regarding `CC(=O)c1ccc(C(O)C2C=CC3C(=O)NC(=O)C3N2Nc2ccc(Cl)cc2Cl)cc1` (stereo not given), the composite z-score in experiment [1] is 1.48; in experiment [2], -0.106; in experiment [3], -0.363; in experiment [4], -0.131; in experiment [5], 0.504; in experiment [6], -0.115. Besides, the composite z-score was -0.0596 with Lefty1 and 0.564 in experiment [8]. The values for the z-score in experiment [7] and in [9] were -0.76 and 0.284 (inactive), respectively.

`CCOC(=O)C[C@H]1[C@H](OC(=O)Cc2ccc3c(c2)OCO3)[C@@H](NC(=O)c2ccccc2)c2cc(OCCCO)ccc2N1C(=O)Cc1ccc(OC)cc1`: the composite z-score in [1] was 0.752; in [2] it was 0.263; in experiment [3] it was 0.161; in experiment [4], 0.792; in [5], 0.19; in [6] it was -0.027. The composite z-score with Lefty1 is 0.305; in [8], 0.674. Also, the figures for the z-score in experiment [7] and in [9] were 0.291 and 0.296 (inactive), respectively.

In the case of `C=CCC(OC(C)=O)[C@@H]1[C@@H](N(Cc2ccc(-c3cccc(C(F)(F)F)c3)o2)C(=O)Cc2ccc(F)cc2)c2cc(OCCCO)ccc2N1C(=O)c1ccc2ccccc2n1` (stereo not given in full), the composite z-score is -0.255 in experiment [1]; -0.732 in experiment [2]; -0.153 in experiment [3]; -1.12 in experiment [4]; 0.67 in [5]; -0.0898 in experiment [6]. The composite z-score was -0.286 with Lefty1 and -0.375 in experiment [8]. Besides, the z-score in [7] is 0.898; in experiment [9] it was -0.1 (inactive).

With `O=C1OCCC/C=C\[C@H]2OC34C=CCN(Cc5ccccc5)C(=O)[C@H]3N(CCCCCO)C(=O)[C@@H]4C12` (stereo not given in full), the composite z-score is -0.862 in [1]; -1.2 in experiment [2]; -0.603 in [3]; -1.62 in experiment [4]; -1.07 in experiment [5]; -0.883 in experiment [6]. The composite z-score in the experiment on Lefty1 was -0.696; in [8], -1.09. The z-score was 0.537 in experiment [7] and -0.984 (inactive) in experiment [9].

As for `O=C(NCCO)C1=C[C@H](Oc2ccccc2I)[C@@H](O)[C@H](NCc2ccc(F)cc2)C1`, the composite z-score in experiment [1] was -0.223; in [2] it was -1.23; in experiment [3], -0.279; in [4], -2.27; in experiment [5] it was 1.31; in [6] it was 0.795. Further, the composite z-score in the experiment on Lefty1 is 1.45; in experiment [8], -1.25. Further, the values for the z-score in experiment [7] and in experiment [9] were -0.697 and 0.243 (inactive), respectively.

With `COC(=O)C1=CC(CCCO)=CC(c2ccc(CN3CCCC3)cc2)N(Cc2sc3ccccc3c2Cl)C=C1C(=O)OC` (stereo not given), the composite z-score in [1] amounted to 3.17; in [2], 1.23; in [3], 0.579; in experiment [4], 1.05; in experiment [5], 0.59; in [6], 0.709. For the same molecule, the values for the composite z-score (in the experiment with Lefty1; in [8]) were 0.377 and 1.34, respectively. In addition, the z-score is 4.12 in experiment [7] and -2.8 (inactive) in experiment [9].

The record behind these values is PubChem BioAssay.
